Results filed as inconclusive are left out. Values without a mark were called inactive. Active and inactive are the calls of the source.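 How the source made its calls: active means dose-dependent loss of cell ATP signal giving a full or clear fitted curve, ranked by lower potency value; inconclusive means weak partial curve or response only at the top dose; inactive means no loss of viability signal.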
Experiment: Cell Viability - Jurkat (AID 426);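 further: cells exposed to compound for 40 hours at 37 °C before ATP read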
Conditions: qHTS
Excerpt: NIH Chemical Genomics Center [NCGC]
NIH Molecular Libraries Screening Centers Network [MLSCN]
National Institutes of Environmental Health Sciences [NIEHS]
National Toxicology Program [NTP]
We have developed a 1536-well cell-based assay for quantitative high throughput screening (qHTS) against a number of cell lines to determine in vitro cytotoxicity of small molecules. This particular assay uses the Jurkat cell line (Clone E6-1) which is derived from the human T cell leukemia.
NCGC Assay Protocol Summary:
The CellTiter-Glo luminescent cell viability assay (Promega) is a homogeneous method to measure the number of viable cells in culture. The end point readout of this assay is based on quantitation of intracellular ATP, an indicator of metabolic activity, using the luciferase reaction. Luciferase catalyzes the oxidation of beetle Luciferin to oxyluciferin and light in the presence of ATP. The luminescent signal is proportional to amount of ATP present.
Using the CellTiter-Glo luminescent cell viability assay, the amount of cellular ATP was measured in the Jurkat cell line with complete culture medium following compound treatment for 40 hours. The assay was performed in opaque white Kalypsys 1536-well plates. In the screen, tamoxifen and doxorubicin were used as positive controls. Library compounds were measured for their ability to cause acute toxicity in the cell line, as reflected by a decrease in intracellular ATP levels, in a concentration-dependent manner. […] AC50 values were determined from concentration-response data modeled with the standard Hill equation.
qHTS protocol for CellTiter Glo Jurkat cellular assay
[Step] [Parameter] [Value] [Description]
1. Reagent; 5 uL; 5000 Jurkat cells/well
3. Controls; 23 nL; Tamoxifen 0.34 uM to 100 uM & Doxorubicin 0.02 nM to 100 uM
4. Time; 40 hr; 37 °C incubation
5. Reagent; 5 uL; CellTiter Glo reagent
6. Time; 20 min; Room Temperature
7. Detection; Luminescence; Viewlux plate reader
Keywords: cell viability, cytotoxicity, Jurkat cell line, luminescence, NTPHTS, NTPHTS_NCGC, NIEHS, EPA, DSSTox, MLSMR, MLSCN, NIH Roadmap, qHTS, NCGC
Potency means the concentration at half of the fitted maximal effect.

Compound	Potency
COc1ccccc1O	> 92 µM
CC12CCC(CC1)C(C)(C)O2	> 92 µM
[Cl][In]([Cl])[Cl]	> 92 µM
CCCCCCCCCCCCOS(=O)(=O)O	> 92 µM
Cc1c(O)cccc1C(=O)N[C@@H](CSc1ccccc1)[C@H](O)CN1C[C@H]2CCCC[C@H]2C[C@H]1C(=O)NC(C)(C)C	31.8 µM (active)
CCCCOC(=O)c1ccc(O)cc1	> 92 µM
C[C@]12C[C@H](O)[C@H]3[C@@H](CCC4=CC(=O)CC[C@@]43C)[C@@H]1CC[C@@H]2C(=O)CO	> 92 µM
NCCNCCNCCNCCN	> 92 µM
Cc1cc2nc3c(=O)[nH]c(=O)nc-3n(C[C@H](O)[C@H](O)[C@H](O)CO)c2cc1C	> 92 µM
NC(=O)c1ncn([C@@H]2O[C@H](CO)[C@@H](O)[C@H]2O)n1	> 92 µM
Cc1cc(CC(=O)O)n(C)c1C(=O)c1ccc(Cl)cc1	> 92 µM
O=C1O[C@H]([C@@H](O)CO)C(O)=C1O	> 92 µM
Nc1ccc(S(=O)(=O)Nc2nccs2)cc1	> 92 µM
NCCNCCNCCN	> 92 µM
CC1(C)[C@@H]2CC[C@@]1(C)C(=O)C2	> 92 µM
O=C1c2c(O)cccc2Cc2cccc(O)c21	> 92 µM

Reference: PubChem BioAssay (NCATS)
